Compounds without any hit were thinned out: in the full panel of roughly 83,000, 20% have a hit.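 Interpretation: 100, growth as untreated; towards 0, rising growth inhibition; 0, no net growth; 0 to -100, cell death. Compounds scoring below 10 were considered active.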 Unmarked numbers belong to inactive results. Active and inactive are the calls of the source.
Test system: BT-549 breast
Assay: NCI-60 one-dose screen, 48 h (100 = growth as untreated, 0 = no growth, -100 = all killed)
Settings: 10 µM unless noted
Experimental: Growth inhibition of the BT-549 human tumor cell line is measured as a screen for anti-cancer activity. Cells are grown in 96 well plates and exposed to the test compound for 48 hours. Compounds are tested at a single concentration, which is 10^-5 M for most compounds. The reported endpoint is percent growth (GI% or GIPRCNT), where numbers from 0 - 100% represent growth inhibition, and numbers from -100% - 0 represent cell death. For example, a value of 40 represents 60% growth inhibition. A value of 0 means no net growth occurred over the course of the experiment. A value of -40 indicates 40% of cells at the beginning of the experiment died by the end of the experiment. A value of -100 means all cells are dead at the end of the experiment.
NCI-60 Human Tumor Cell Lines Screen was performed using the standard one-dose NCI protocol, which is described in more detail at https://dtp.cancer.gov/discovery_development/nci-60/default.htm.
Compounds with GIPRCNT values below 10 were considered active. Activity score was based on GIPRCNT using the following formula: […]
Score is 0 for GIPRCNT values of 100 or above, 50 for GIPRCNT values of 0, and 100 for GIPRCNT values of -100.

Row | Compound | growth
1 | O=C(O)c1ccc(-n2cc(/C=N/Nc3ccc(Cl)cc3)c(-c3ccc(F)c(F)c3)n2)cc1 | 70%
2 | COc1cc(NC(=O)c2cc(OC)c3ccn(C)c3c2)cc2c1C[C@]1(C)CC[C@@H](O)C(C)(C)[C@H]1O2 | 36.9%
3 | Cc1cc(Nc2ccc(Cl)c(Cl)c2)nc(N)n1 | 94.4%
4 | CCOC(=O)C(C)(CSSCC(C)(NC(=O)c1ccc2ccccc2c1)C(=O)OCC)NC(=O)c1ccc2ccccc2c1 (stereo not given) | 138%
5 | Nc1nc(Nc2ccc(OCc3cccc(F)c3)cc2)c2c(n1)[nH]c1ccc(O)cc12 | -84.9% (active)
6 | Cc1[nH]c2ccc(F)cc2c1CCNC(=O)C1CCN(C(=O)c2ccc(-c3ccccc3)cc2)CC1 | 40.8%
7 | C#CCn1c(-c2cc(OC)c(OC)cc2Br)nc(-c2ccccc2)c1-c1ccccc1 | 60.7%
8 | CC(=O)CC/C=C(\C)[C@H](O)[C@H](C)C(=O)O[C@H]1C[C@H](C)C=C2C=C[C@@]3(C)O[C@@H](O)CC(=O)[C@]3(C)[C@H]21 | -57% (active)
9 | [2H]c1nc(Nc2ncc(F)c(-c3cc(F)c4nc(C)n(C(C)C)c4c3)n2)c([2H])c([2H])c1CN1CCN(CC)CC1 | 55.4%
10 | CCn1cc(C(=O)O)c(=O)c2cc(F)c(N3CCN(CC(=O)Nc4ccc(C(C)=O)cc4)CC3)cc21 | 109%
11 | CC(/C=C/C=C(\C)[C@H](O)[C@H](C)C(=O)O[C@H]1C[C@H](C)C=C2C=C[C@@]3(C)O[C@@H](O)CC(=O)[C@]3(C)[C@H]21)=C\C=C\C(=O)O | -21.5% (active)
12 | O=C1C(Cl)=C(Nc2cccc3cc4ccccc4nc23)C(=O)c2ccccc21 | 91.7%
13 | Fc1ccc(Nc2ncnc3ccc(-c4cn[nH]c4)cc23)cc1Cl | 58%
14 | Cc1ccn2cc(Cc3cc(=O)oc4c3ccc3ccccc34)c(=O)nc2c1 | 99.5%
15 | O=C(Nc1ccc(-n2ccc3c(NC(=O)c4ccccc4)ncnc32)cc1)c1cccc(C(F)(F)F)c1 | 51.9%
16 | COCCNC(C(=O)c1ccccc1)c1ccccc1 (stereo not given) | 97.6%
17 | Fc1ccc(/C=N/n2c(-c3cc(Cl)cc(Cl)c3Cl)nn(CNc3ccc(Cl)nn3)c2=S)cc1 | 114%
18 | CC(C)(CCN=C(N)Nc1ccccn1)c1ccc(C(F)(F)F)cc1 | 32.2%
19 | CN1CCN(Cn2nc(-c3cc(Cl)cc(Cl)c3Cl)n(/N=C/c3ccc(Cl)cc3)c2=S)CC1 | 102%
20 | Cc1nssc1=S | 110%

Row | Compound | growth
21 | CCC1S/C(=N\N=C(/C)c2cc3ccccc3o2)N(c2ccccc2)C1=O (stereo not given) | 234%
22 | O=C(NC(=S)Nc1ccc(Cl)cc1)c1ccccc1 | 131%
23 | CN(C)CCCOc1c(Br)cc(/C=C/C(=O)N(C)CCc2cc(Br)c(OCCCN(C)C)c(Br)c2)cc1Br | 76.5%
24 | CC(C(=O)O)N1C(N)=NNC1c1ccccc1O (stereo not given) | 104%
25 | CC1=C2C(=C[C@@](C)(CO)[C@@H]2OC(=O)N(C)CCN(C)C(=O)OC(C)(C)C)C(=O)[C@](C)(O)C12CC2 | 56.8%
26 | CCCC(C)(C)COC(=O)c1cccc(N)c1 | 79.9%
27 | O=C1COc2ccccc2C(=O)N1CCCCNc1ccccc1 | 46%
28 | COc1cc2c(cc1OCCCCC(=O)Nc1ccc(-c3nc4ccccc4s3)cc1)N=C[C@@H]1CCCN1C2=O | -76.4% (active)
29 | COc1cccc(C2CC(c3cc(OC)c(OC)c(OC)c3)=NN2)c1 (stereo not given) | 93.6%
30 | C#CC(=O)/C=C/CCCCCCC#CC(=O)CCC(=O)C#CCCCCCC/C=C/C(=O)C#C | -15.3% (active)
31 | CC(C)(C)OC(=O)NCc1cccc(N=C=S)c1 | 10.3%
32 | C#C[C@@]1(O)[C@@H](CO)O[C@@H](n2cc(C(F)(F)F)c3c(N)ncnc32)[C@@H]1O | -12.1% (active)
33 | CCOc1ccc(-n2c(-c3cc(OC)c(OC)c(OC)c3)nnc2-c2ccc(OC)cc2N)cc1 | 84%
34 | O=C(Nc1ccc(-n2ccc3c(NC(=O)c4ccccc4)ncnc32)cc1)Nc1cccc(Cl)c1Cl | 49.2%
35 | Cc1ccc(-c2nc3c(N=Nc4ccc(S(N)(=O)=O)cc4)c(N)nn3c(N)c2C#N)cc1 | 56%
36 | COc1ccc(-c2nnc(NC(=O)CN3CCN(c4cc5c(cc4F)c(=O)c(C(=O)O)cn5C4CC4)CC3)s2)cc1OC | 105%
37 | COc1ccc(C(=O)NC(=O)Nc2ccc3c(c2)NC(=O)/C3=C\c2[nH]c(C)c(C(=O)O)c2C)cc1 | 89%
38 | Cc1cc2c(cc1C)N(C(=O)CCl)CCN2C(=O)CCl | -28.3% (active)
39 | COc1ccc2c(c1)/C(=C/c1c(-c3cc(OC)c(OC)c(OC)c3Br)nc3sccn13)C(=O)N2 | 86.2%
40 | COC(=O)CCCNS(=O)(=O)c1cc(C(=O)Nc2ccc(NC(=O)c3cc(S(=O)(=O)NCCCC(=O)OC)c(O)c(O)c3O)cc2)c(O)c(O)c1O | 99.4%

Reference: PubChem BioAssay (NCI)
